# In PMC7862700, “An all-to-all approach to the identification of sequence-specific readers for epigenetic DNA modifications on cytosine”:
# How the values were obtained:
# Test in all cases: DAPPL (digital affinity profiling via proximity ligation, sequencing); 10 mM Tris-HCl pH 7.5, 50 mM NaCl, 1 mM DTT, 4% glycerol, room temperature, 30 min; GST-TFs on glutathione beads, 16-mer random dsDNA library, 0.1% formaldehyde crosslink after washing; high values mean tight binding
# FLI1 = biological target: T1, FLI1 (Homo sapiens, UniProt Q01543 1-452); conditions: protein: recombinant; tags: N-terminal GST; dsDNA, one strand shown
# T1 sequence: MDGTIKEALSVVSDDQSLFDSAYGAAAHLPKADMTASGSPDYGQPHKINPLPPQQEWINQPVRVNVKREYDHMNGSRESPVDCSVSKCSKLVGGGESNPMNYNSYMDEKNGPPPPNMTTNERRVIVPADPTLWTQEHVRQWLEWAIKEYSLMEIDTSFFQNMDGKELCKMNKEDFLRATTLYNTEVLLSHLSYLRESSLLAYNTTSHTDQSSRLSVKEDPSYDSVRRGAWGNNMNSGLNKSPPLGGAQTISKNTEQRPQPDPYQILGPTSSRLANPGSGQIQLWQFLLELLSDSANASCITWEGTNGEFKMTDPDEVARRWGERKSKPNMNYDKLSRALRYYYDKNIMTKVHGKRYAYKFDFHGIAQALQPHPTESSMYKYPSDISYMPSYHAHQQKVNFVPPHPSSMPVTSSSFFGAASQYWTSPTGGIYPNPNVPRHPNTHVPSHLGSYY
# How it was run: (§1)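 Binding signal is given per hexamer as its read frequency for a factor divided by its frequency in the tag-only sample. GST-fused human transcription factors were expressed in yeast, captured on glutathione beads, barcoded with DNA and pooled with that sample, then incubated with 200 nmole of a 16-mer random double-stranded DNA library in Tris/NaCl/DTT/glycerol buffer for 30 min at room temperature. The pools were then washed, crosslinked, proximity-ligated, amplified by PCR and sequenced on an Illumina NextSeq500.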
# ELK1 = biological target: T2, ELK1 (Homo sapiens, UniProt P19419 1-428); conditions: protein: recombinant; tags: N-terminal GST; dsDNA, one strand shown
# T2 sequence: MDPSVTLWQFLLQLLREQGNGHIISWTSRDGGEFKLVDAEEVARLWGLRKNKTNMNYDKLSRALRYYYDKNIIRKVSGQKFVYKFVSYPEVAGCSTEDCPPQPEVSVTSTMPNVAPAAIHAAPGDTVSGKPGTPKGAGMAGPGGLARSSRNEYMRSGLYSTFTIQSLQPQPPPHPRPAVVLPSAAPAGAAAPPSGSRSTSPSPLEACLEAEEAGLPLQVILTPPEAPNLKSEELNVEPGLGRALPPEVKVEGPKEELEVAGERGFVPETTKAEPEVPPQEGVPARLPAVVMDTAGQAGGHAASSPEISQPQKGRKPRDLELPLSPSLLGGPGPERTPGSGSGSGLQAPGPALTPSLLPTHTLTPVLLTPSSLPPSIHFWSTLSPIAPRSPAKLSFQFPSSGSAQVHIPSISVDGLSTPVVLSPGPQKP
# How it was run: as §1
# GABPA = biological target: T3, GABPA (Homo sapiens, UniProt Q06546 1-454); conditions: protein: recombinant; tags: N-terminal GST; dsDNA, one strand shown
# T3 sequence: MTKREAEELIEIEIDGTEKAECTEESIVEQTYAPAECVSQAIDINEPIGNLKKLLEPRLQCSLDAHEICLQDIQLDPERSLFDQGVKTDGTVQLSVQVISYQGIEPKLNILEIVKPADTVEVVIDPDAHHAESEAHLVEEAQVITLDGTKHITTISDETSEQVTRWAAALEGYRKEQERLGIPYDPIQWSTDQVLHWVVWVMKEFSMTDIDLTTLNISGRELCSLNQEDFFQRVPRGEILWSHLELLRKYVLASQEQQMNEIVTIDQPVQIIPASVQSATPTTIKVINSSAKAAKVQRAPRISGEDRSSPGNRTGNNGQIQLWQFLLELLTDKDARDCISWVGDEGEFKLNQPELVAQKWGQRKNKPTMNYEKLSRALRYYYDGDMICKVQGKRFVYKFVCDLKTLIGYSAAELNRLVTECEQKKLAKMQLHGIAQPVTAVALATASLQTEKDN
# How it was run: as §1
# ERG = biological target: T4, ERG (Homo sapiens, UniProt P11308 1-479); conditions: protein: recombinant; tags: N-terminal GST; dsDNA, one strand shown
# T4 sequence: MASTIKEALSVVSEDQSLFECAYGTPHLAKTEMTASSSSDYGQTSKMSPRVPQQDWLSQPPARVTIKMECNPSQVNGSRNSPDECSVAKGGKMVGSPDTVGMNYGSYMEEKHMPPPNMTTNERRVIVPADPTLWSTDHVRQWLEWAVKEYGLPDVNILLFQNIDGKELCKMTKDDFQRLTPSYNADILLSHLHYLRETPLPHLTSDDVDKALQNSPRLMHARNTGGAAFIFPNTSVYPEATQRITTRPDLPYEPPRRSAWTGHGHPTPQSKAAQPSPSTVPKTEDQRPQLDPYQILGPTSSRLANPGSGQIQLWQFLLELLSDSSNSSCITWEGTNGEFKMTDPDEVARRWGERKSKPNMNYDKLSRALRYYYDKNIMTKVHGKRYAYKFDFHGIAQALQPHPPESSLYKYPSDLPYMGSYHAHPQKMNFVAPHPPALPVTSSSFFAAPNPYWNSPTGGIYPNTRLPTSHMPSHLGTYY
# How it was run: as §1
# ELF1 = ELF1 (Homo sapiens, UniProt P32519 1-619); conditions: protein: recombinant; tags: N-terminal GST; dsDNA, one strand shown
# How it was run: as §1
# EHF = biological target: T5, EHF (Homo sapiens, UniProt Q9NZC4 1-300); conditions: protein: recombinant; tags: N-terminal GST; dsDNA, one strand shown
# T5 sequence: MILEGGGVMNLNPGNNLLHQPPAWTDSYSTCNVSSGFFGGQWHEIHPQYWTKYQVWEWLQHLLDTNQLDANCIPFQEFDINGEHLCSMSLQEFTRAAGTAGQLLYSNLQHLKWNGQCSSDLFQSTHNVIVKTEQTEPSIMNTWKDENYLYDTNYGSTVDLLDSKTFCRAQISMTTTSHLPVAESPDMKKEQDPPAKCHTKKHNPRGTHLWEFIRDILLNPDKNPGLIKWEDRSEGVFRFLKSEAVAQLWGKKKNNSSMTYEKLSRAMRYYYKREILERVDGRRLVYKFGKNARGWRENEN
# How it was run: as §1
# SPI1 = SPI1 (Homo sapiens, UniProt P17947 1-270); conditions: protein: recombinant; tags: N-terminal GST; dsDNA, one strand shown
# How it was run: as §1
# SPIB = SPIB (Homo sapiens, UniProt Q01892 1-262); conditions: protein: recombinant; tags: N-terminal GST; dsDNA, one strand shown
# How it was run: as §1
# ELK3 = biological target: T6, ELK3 (Homo sapiens, UniProt P41970 1-407); conditions: protein: recombinant; tags: N-terminal GST; dsDNA, one strand shown
# T6 sequence: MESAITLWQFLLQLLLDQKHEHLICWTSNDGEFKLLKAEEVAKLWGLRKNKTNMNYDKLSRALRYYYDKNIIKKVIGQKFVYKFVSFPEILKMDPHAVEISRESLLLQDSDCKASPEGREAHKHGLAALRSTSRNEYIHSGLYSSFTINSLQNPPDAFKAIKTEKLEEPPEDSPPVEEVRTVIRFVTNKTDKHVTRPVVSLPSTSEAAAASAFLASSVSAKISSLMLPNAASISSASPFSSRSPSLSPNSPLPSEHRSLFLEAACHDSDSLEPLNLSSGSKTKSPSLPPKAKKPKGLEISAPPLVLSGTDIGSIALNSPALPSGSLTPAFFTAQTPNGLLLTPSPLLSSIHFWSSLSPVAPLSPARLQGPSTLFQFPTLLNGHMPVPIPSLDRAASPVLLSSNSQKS
# How it was run: as §1
# FEV = biological target: T7, FEV (Homo sapiens, UniProt Q99581 1-238); conditions: protein: recombinant; tags: N-terminal GST; dsDNA, one strand shown
# T7 sequence: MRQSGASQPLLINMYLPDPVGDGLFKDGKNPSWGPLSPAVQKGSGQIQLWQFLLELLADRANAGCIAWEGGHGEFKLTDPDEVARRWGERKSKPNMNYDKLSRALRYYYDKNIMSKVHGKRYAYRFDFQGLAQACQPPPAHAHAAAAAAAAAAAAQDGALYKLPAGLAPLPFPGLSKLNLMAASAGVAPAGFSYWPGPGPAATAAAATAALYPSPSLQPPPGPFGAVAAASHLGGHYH
# How it was run: as §1
# ETV5 = ETV5 (Homo sapiens, UniProt P41161 1-510); conditions: protein: recombinant; tags: N-terminal GST; dsDNA, one strand shown
# How it was run: as §1
# HSF1 = HSF1 (Homo sapiens, UniProt Q00613 1-529); conditions: protein: recombinant; tags: N-terminal GST; chain copies: 3; dsDNA, one strand shown
# How it was run: as §1
# SPIC = biological target: T8, SPIC (Homo sapiens, UniProt Q8N5J4 1-248); conditions: protein: recombinant; tags: N-terminal GST; dsDNA, one strand shown
# T8 sequence: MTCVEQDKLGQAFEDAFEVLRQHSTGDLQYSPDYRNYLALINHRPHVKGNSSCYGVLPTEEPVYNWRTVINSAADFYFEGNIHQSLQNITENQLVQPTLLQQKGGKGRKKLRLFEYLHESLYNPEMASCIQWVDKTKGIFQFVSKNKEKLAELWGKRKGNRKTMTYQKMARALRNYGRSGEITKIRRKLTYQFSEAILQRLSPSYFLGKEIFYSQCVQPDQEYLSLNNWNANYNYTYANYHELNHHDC
# How it was run: as §1
# ELF4 = ELF4 (Homo sapiens, UniProt Q99607 1-663); conditions: protein: recombinant; tags: N-terminal GST; dsDNA, one strand shown
# How it was run: as §1
# ELK4 = biological target: T9, ELK4 (Homo sapiens, UniProt P28324-2 1-405); conditions: protein: recombinant; tags: N-terminal GST; dsDNA, one strand shown
# T9 sequence: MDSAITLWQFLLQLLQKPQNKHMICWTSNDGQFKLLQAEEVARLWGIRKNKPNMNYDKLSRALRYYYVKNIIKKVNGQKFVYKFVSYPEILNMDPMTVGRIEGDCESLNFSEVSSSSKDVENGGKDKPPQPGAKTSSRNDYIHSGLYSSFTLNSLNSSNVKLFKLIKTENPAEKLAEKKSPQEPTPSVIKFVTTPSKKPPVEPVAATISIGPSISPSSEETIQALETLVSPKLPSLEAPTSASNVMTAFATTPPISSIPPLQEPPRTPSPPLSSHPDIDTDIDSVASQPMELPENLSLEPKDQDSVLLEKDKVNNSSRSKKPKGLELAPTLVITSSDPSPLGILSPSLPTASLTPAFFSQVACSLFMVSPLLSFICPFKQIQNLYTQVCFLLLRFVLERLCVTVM
# How it was run: as §1
# ETV2 = biological target: T10, ETV2 (Homo sapiens, UniProt O00321 1-342); conditions: protein: recombinant; tags: N-terminal GST; dsDNA, one strand shown
# T10 sequence: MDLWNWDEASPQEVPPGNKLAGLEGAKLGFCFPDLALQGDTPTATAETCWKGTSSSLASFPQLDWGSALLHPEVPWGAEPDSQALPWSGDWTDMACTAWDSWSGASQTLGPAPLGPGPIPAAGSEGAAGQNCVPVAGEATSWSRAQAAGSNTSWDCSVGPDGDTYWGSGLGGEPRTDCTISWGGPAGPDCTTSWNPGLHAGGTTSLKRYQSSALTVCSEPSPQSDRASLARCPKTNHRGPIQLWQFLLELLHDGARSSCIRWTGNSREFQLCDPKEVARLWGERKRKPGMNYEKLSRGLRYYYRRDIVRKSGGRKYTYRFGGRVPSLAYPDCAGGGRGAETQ
# How it was run: as §1
# ELF3 = biological target: T11, ELF3 (Homo sapiens, UniProt P78545 1-371); conditions: protein: recombinant; tags: N-terminal GST; dsDNA, one strand shown
# T11 sequence: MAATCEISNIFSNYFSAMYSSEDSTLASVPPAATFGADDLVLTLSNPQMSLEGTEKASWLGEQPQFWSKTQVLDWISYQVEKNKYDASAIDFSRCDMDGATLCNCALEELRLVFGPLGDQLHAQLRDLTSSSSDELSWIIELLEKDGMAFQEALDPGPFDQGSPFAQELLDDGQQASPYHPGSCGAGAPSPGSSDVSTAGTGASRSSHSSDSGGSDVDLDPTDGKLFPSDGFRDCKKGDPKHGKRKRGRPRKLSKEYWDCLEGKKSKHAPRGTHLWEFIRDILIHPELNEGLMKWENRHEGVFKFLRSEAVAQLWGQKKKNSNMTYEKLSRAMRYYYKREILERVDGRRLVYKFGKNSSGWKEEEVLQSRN
# How it was run: as §1
# CRX = CRX (Homo sapiens, UniProt O43186 1-299); conditions: protein: recombinant; tags: N-terminal GST; dsDNA, one strand shown
# How it was run: as §1
# ETV1 = ETV1 (Homo sapiens, UniProt P50549 1-477); conditions: protein: recombinant; tags: N-terminal GST; dsDNA, one strand shown
# How it was run: as §1
# ETV5, sequence (P41161 whole entry): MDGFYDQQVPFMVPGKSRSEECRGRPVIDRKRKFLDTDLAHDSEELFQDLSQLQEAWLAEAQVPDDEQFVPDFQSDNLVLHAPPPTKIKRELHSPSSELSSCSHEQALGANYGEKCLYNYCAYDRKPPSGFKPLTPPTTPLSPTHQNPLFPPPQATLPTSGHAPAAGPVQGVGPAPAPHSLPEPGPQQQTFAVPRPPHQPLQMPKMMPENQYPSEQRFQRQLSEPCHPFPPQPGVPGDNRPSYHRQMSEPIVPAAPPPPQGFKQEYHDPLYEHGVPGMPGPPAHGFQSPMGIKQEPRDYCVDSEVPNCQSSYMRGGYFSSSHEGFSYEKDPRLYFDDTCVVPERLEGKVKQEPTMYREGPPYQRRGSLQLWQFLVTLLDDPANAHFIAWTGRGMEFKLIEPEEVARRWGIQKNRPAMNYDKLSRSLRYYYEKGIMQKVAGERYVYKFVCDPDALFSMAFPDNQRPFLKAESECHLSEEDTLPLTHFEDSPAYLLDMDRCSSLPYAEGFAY
# SPIB, sequence (Q01892 whole entry): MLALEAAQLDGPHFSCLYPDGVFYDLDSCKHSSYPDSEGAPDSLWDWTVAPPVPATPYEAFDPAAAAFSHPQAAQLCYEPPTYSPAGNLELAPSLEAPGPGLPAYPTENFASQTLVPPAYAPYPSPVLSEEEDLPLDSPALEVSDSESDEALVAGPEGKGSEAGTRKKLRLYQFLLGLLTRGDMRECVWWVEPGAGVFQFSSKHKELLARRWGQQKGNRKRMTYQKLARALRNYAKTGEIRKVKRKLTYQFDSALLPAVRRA
# ELF4, sequence (Q99607 whole entry): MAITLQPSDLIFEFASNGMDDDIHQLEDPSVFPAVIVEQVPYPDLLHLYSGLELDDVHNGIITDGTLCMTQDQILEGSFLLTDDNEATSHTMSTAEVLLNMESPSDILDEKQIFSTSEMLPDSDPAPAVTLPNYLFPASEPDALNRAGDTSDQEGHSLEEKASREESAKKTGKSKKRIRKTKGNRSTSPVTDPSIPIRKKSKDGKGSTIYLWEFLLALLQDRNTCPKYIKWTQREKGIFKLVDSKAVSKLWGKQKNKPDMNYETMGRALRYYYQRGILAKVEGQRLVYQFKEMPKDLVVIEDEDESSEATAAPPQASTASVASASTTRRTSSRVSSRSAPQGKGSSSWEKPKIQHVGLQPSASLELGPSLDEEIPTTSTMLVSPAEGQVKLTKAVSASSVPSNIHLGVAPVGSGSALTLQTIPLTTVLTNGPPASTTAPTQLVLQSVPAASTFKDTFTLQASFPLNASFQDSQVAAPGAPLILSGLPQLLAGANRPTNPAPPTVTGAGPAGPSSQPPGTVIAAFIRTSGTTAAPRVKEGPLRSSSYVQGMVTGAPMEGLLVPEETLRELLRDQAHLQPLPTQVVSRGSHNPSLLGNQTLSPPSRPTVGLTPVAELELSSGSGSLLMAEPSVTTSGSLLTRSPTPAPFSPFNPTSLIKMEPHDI
# ELF1, sequence (P32519 whole entry): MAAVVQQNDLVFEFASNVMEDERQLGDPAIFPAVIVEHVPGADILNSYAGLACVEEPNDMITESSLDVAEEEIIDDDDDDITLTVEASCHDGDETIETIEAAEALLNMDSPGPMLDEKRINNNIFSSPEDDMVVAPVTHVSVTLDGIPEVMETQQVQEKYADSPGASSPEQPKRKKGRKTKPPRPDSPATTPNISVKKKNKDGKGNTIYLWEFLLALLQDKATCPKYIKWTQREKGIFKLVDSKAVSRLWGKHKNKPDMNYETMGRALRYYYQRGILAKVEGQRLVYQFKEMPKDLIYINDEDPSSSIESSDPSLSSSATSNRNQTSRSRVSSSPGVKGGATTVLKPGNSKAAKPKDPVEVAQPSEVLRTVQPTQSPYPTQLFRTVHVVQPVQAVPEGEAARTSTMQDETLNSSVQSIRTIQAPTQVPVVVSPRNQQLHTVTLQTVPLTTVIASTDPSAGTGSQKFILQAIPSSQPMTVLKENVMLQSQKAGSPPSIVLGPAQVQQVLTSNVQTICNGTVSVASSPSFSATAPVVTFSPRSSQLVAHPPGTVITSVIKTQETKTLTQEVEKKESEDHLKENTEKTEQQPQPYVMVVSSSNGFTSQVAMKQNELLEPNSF
# HSF1, sequence (Q00613 whole entry): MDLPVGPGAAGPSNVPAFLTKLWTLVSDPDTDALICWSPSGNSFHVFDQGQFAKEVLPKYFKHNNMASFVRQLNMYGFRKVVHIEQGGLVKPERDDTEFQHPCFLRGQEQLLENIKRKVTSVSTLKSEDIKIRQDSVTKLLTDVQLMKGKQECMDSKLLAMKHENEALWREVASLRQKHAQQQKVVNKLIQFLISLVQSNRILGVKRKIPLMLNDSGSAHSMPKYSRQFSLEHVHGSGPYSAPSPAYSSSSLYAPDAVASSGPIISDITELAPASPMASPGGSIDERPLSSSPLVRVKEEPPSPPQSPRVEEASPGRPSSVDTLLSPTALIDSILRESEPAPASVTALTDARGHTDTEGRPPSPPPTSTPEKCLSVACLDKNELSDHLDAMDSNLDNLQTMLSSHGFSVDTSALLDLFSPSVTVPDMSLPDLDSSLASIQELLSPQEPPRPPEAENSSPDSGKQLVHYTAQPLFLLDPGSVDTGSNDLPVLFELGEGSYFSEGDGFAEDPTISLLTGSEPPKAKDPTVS
# ETV1, sequence (P50549 whole entry): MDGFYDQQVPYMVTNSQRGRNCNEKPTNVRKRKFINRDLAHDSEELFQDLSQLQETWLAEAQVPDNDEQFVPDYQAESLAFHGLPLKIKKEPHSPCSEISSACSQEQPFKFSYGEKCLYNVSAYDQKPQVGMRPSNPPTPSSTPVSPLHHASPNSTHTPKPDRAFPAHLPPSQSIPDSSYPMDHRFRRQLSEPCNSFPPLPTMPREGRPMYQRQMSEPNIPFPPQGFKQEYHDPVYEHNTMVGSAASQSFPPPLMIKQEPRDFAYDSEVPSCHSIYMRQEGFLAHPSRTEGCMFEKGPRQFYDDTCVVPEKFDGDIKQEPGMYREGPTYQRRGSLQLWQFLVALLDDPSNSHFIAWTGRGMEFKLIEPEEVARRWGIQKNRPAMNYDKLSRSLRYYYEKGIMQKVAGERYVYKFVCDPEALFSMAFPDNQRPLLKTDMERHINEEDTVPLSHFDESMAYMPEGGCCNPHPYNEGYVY
# CRX, sequence (O43186 whole entry): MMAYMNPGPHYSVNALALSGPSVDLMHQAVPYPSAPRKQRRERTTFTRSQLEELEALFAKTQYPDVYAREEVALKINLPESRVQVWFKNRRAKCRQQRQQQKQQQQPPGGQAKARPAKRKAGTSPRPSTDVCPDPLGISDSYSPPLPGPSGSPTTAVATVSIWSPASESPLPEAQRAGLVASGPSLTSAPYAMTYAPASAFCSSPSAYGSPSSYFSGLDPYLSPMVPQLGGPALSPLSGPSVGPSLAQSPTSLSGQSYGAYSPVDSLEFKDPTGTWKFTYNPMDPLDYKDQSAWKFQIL
sequence,measurement,setting,value
ATATCC,binding signal,FLI1,"2.59 fold enrichment (6-mer frequency, TF over GST control)"
same,binding signal,ELK1,"2.88 fold enrichment (6-mer frequency, TF over GST control)"
same,binding signal,GABPA,"2.45 fold enrichment (6-mer frequency, TF over GST control)"
same,binding signal,ERG,"3.33 fold enrichment (6-mer frequency, TF over GST control)"
same,binding signal,ELF1,"2.56 fold enrichment (6-mer frequency, TF over GST control)"
same,binding signal,EHF,"2.58 fold enrichment (6-mer frequency, TF over GST control)"
same,binding signal,SPI1,"2.43 fold enrichment (6-mer frequency, TF over GST control)"
same,binding signal,SPIB,"2.82 fold enrichment (6-mer frequency, TF over GST control)"
same,binding signal,ELK3,"2.72 fold enrichment (6-mer frequency, TF over GST control)"
same,binding signal,FEV,"5.87 fold enrichment (6-mer frequency, TF over GST control)"
same,binding signal,ETV5,"2.97 fold enrichment (6-mer frequency, TF over GST control)"
same,binding signal,HSF1,"1.31 fold enrichment (6-mer frequency, TF over GST control)"
same,binding signal,SPIC,"2.59 fold enrichment (6-mer frequency, TF over GST control)"
same,binding signal,ELF4,"2.27 fold enrichment (6-mer frequency, TF over GST control)"
same,binding signal,ELK4,"2.39 fold enrichment (6-mer frequency, TF over GST control)"
same,binding signal,ETV2,"2.7 fold enrichment (6-mer frequency, TF over GST control)"
same,binding signal,ELF3,"2.77 fold enrichment (6-mer frequency, TF over GST control)"
same,binding signal,CRX,"1.58 fold enrichment (6-mer frequency, TF over GST control)"
same,binding signal,ETV1,"2.72 fold enrichment (6-mer frequency, TF over GST control)"
